The source of these data is PubChem BioAssay (NCATS).

Several values for one entry are separate records, joined by “and”; a condition that tells them apart may be missing. Equal entries are not always repeated. Records with an inconclusive call do not appear. Activity calls are given as the source filed them. Unless noted, the call rests on the fitted dose curve; in most records, active means well fitted cell-killing curve with a large enough effect; inconclusive means small, poorly fitted or top-dose-only effect; inactive means flat fitted curve, though single readings scatter.

The nature of assay [1]: Cell Viability - LYMP2-020 (AID 986).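 Further: series mostly up to about 92 µM; cells exposed to compound for 24 h at 37 °C; plate controls were DMSO only for no effect and tetraoctylammonium bromide at 92 µM for full effect; nearly all actives have a fitted effect of over 55% in size.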 An outline of the steps: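 Seed 2500 cells per well and incubate 5 hr at 37 C. Add compounds at a concentration series and incubate 24 hr at 37 C. Add CellTiter-Glo, wait 30 min at RT, read luminescence, and fit a Hill curve for AC50.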
Assay [2] can be described thus: Cell Viability - LYMP2-022 (AID 987).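 Further: 0% = DMSO alone and full effect = tetraoctylammonium bromide at 92 µM; nearly all actives have a fitted effect of over 55% in size.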 An outline of the steps: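 Cells were seeded at 2500 per well, rested 5 hr at 37 C, and treated with titrated compounds for 24 hr at 37 C. Cellular ATP was then quantified by luciferase luminescence, and AC50 values were derived from Hill-modelled concentration-response curves.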
A short description of assay [3]: Cell Viability - LYMP2-024 (AID 988).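 Further: plate controls were DMSO only for no effect and 92 µM tetraoctylammonium bromide for full effect; nearly all actives have a fitted effect of over 60% in size.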 The method, boiled down:
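qHTS cytotoxicity, human lymphoblastoid line, complete medium; 24 h cpd treatment, 37 C; CellTiter-Glo ATP luminescence readout; tetraoctylammonium bromide positive control; AC50 via Hill fit.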

Assay [4] in a line: Cell Viability - LYMP2-026 (AID 989).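 Further: cells exposed to compound for 24 h at 37 °C; on the % scale 0 is the no-effect control and ±100 the full control effect; nearly all actives have a fitted effect of over 50% in size.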 An outline of the steps: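 Cells are seeded at 2500 per well and held 5 hr at 37 C. Compounds are added in concentration series for 24 hr, then CellTiter-Glo reagent is applied and luminescence read.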
A short description of assay [5]: Cell Viability - LYMP1-002 - Assay at 24 hr (AID 993). Further: on the % scale 0 is the no-effect control and ±100 the full control effect. An outline of the steps:
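Acute toxicity is measured as concentration-dependent loss of cellular ATP in a human lymphoblastoid line (Coriell LYMP1-002) after 24 h treatment in complete medium. ATP is quantified by luciferase luminescence and AC50 derived by Hill modelling.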

A short description of assay [6]: Cell Viability - LYMP1-002 - Assay at 40 hr (AID 994).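 Further: 0% = DMSO only and full inhibition = 92 µM tetraoctylammonium bromide; nearly all actives have a fitted effect of over 60% in size.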 The method, boiled down:
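Cells are plated at 2500 per well and rested 5 hr at 37 C. Compounds are added and incubated 40 hr at 37 C. CellTiter-Glo reagent is added for 30 min at room temperature before luminescence is read.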

For assay [7], the target named is Glucocorticoid receptor (Homo sapiens) (UniProt P04150). Kind of assay: qHTS assay for small molecule agonists of glucocorticoid receptor signaling (AID 588532; active means well fitted curve in the direction sought with a large enough effect in the signal ratio, with a control signal flat; the % refers to the signal ratio;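 further: 100% = dexamethasone at 0.1 µM and 0% = DMSO only wells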). To be noted: HeLa MMTV-bla, beta-lactamase ratio, agonist, 18 h; stronger effect = higher value; percent of dexamethasone control, DMSO zero. An outline of the steps:
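MMTV-bla HeLa, beta-lactamase reporter; medium with 1% charcoal/dextran-stripped FBS; cpds up to 92 uM, 18 h, 37 C; CCF4 readout 460/530 nm; Hill fit → EC50, efficacy vs 0.1 uM dexamethasone = 100%.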

Assay [8] shares this target. Kind of assay: qHTS assay for small molecule antagonists of glucocorticoid receptor signaling (AID 588533; active means well fitted inhibition curve with a large enough effect in the signal ratio, with a control signal flat, not every such curve was filed as active; the % refers to the signal ratio;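 further: cells stimulated with 2 nM dexamethasone as agonist; on the % scale 0 is the no-effect control and ±100 the full control effect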). An outline of the steps:
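Antagonist-mode qHTS: compound titrations added to GRE-bla HeLa cells, then dexamethasone 2 nM final; 18 h, 37 C. CCF4 FRET fluorescence normalized to dexamethasone and DMSO; IC50 from Hill fit.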

The target of assay [9] is Peroxisome proliferator-activated receptor gamma (Homo sapiens) (UniProt P37231). Kind of assay: qHTS assay for small molecule agonists of peroxisome proliferator-activated receptor gamma signaling (AID 588536; active means well fitted curve in the direction sought with a large enough effect in the signal ratio, with a control signal flat, not every such curve was filed as active; the % refers to the signal ratio;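 further: 0% = DMSO basal wells and 100% = rosiglitazone at 2 µM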). The method, boiled down:
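This is an agonist-mode beta-lactamase reporter assay in HEK293 PPAR-gamma-UAS-bla cells with 1% charcoal/dextran FBS. Compound titrations ran 16 h at 37 C before CCF4 detection. EC50 and efficacy are Hill fits scaled to 2 uM rosiglitazone (100%) and DMSO basal.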

In assay [10] the target is Vitamin D3 receptor (Homo sapiens) (UniProt P11473). Kind of assay: qHTS assay for small molecule antagonists of vitamin D receptor signaling (AID 588541; calls by dose curve;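 further: receptor activated by calcitriol during compound treatment; series mostly up to about 77 µM; on the % scale 0 is the no-effect control and ±100 the full control effect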). An outline of the steps:
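VDR-UAS-bla HEK293T cells (2000/well, 2% charcoal-stripped FBS) were treated with titrated compounds plus 1-alpha,25-dihydroxyvitamin D3 (50 nM or 3 nM final) for 16 h at 37 C. CCF4 beta-lactamase fluorescence was read; Hill fits gave IC50.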

The target is the same in assay [11]. Kind of assay: qHTS assay for small molecule agonists of vitamin D receptor signaling (AID 588543; calls by dose curve;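 further: 0% = DMSO basal and 100% = reference agonist control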). The method, boiled down:
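β-lactamase reporter, VDR-UAS-bla HEK293T, agonist mode. Cells plated 5 h at 37 °C, compound titration 16 h at 37 °C, CCF4 dye 2 h RT, ratio 460/530 nm. Hill fit → EC50, efficacy vs 50 nM 1α,25-(OH)2D3.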

Assay [12] deals with Bile acid receptor (Homo sapiens) (UniProt Q96RI1). Kind of assay: qHTS assay for small molecule antagonists of farnesoid X receptor signaling (AID 588526; calls by dose curve; further: on the % scale 0 is the no-effect control and ±100 the full control effect). The method, boiled down: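 Concentration-response titrations were fitted to the Hill equation for half-maximal inhibition and maximal response, with data normalised to 50 uM chenodeoxycholic acid and DMSO control wells. Cells: FXR-UAS-bla HEK293T, dialyzed FBS.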
Bile acid receptor (Homo sapiens), sequence (Q96RI1 whole entry, looked up): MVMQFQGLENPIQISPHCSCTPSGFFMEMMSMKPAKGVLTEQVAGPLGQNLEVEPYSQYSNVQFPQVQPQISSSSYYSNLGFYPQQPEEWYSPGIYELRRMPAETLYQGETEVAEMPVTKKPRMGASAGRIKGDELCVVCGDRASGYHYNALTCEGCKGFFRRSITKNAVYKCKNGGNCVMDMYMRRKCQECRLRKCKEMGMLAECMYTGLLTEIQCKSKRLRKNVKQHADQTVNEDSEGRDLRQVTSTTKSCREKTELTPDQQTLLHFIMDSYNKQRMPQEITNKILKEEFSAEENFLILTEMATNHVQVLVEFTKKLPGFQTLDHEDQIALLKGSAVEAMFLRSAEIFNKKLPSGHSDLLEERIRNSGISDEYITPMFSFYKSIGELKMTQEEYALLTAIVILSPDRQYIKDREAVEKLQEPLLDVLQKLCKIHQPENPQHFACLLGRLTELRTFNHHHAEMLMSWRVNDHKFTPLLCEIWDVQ

Assay [13] is described as follows: qHTS assay for small molecule antagonists of peroxisome proliferator-activated receptor delta signaling (AID 588535; active means well fitted inhibition curve with a large enough effect in the signal ratio, with a control signal flat, not every such curve was filed as active; the % refers to the signal ratio;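 on max response: cells co-treated with a PPAR-delta agonist as stimulator during compound exposure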). To be noted: HEK293T PPARd-UAS-bla, beta-lactamase FRET ratio, 18 h; 460 nm channel. The method, boiled down: (§1)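 Inhibition of PPAR-delta response element-driven beta-lactamase expression is measured in HEK293T cells exposed to a compound titration series for 18 hrs at 37 C. Half-maximal inhibition comes from Hill equation fitting.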

In assay [14] the target is Peroxisome proliferator-activated receptor delta (Homo sapiens) (UniProt Q03181). The description is as above. The method, boiled down: as §1
Peroxisome proliferator-activated receptor delta (Homo sapiens), sequence (Q03181 whole entry, looked up): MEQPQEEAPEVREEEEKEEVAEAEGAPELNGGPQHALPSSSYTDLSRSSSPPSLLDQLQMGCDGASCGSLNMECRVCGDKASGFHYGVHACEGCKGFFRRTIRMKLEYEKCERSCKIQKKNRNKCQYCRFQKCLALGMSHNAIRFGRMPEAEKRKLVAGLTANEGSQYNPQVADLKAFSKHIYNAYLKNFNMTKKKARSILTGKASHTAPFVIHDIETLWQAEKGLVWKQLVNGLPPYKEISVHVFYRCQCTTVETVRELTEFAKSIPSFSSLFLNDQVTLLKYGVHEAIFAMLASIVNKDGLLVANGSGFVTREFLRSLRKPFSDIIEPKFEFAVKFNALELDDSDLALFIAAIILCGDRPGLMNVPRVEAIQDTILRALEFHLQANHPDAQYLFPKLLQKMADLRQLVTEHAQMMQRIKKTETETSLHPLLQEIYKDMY
Assay [15] addresses Peroxisome proliferator-activated receptor gamma (Homo sapiens) (UniProt P37231). Kind of assay: qHTS assay for small molecule antagonists of peroxisome proliferator-activated receptor gamma signaling (AID 588537; active means well fitted inhibition curve with a large enough effect in the signal ratio, with a control signal flat, not every such curve was filed as active; the % refers to the signal ratio;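 further: reporter cells co-stimulated with 50 nM rosiglitazone agonist during compound treatment; % of control where 0% means no effect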). An outline of the steps:
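Compounds are tested as concentration series for inhibition of rosiglitazone-driven (50 nM) reporter expression in GeneBLAzer PPAR-gamma-UAS-bla HEK293 cells. After 16 h at 37 C, CCF4 substrate is added for 2 h at room temperature and blue/green fluorescence is measured.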

Assay [16] addresses Androgen receptor (Homo sapiens) (UniProt P10275). Kind of assay: qHTS assay for small molecule agonists of androgen receptor signaling (AID 588515; active means well fitted curve in the direction sought with a large enough effect in the signal ratio, with a control signal flat; the % refers to the signal ratio; further: on the % scale 0 is the no-effect control and ±100 the full control effect). Conditions: AR-UAS-bla HEK293, beta-lactamase ratio, agonist 16 h; stronger effect = higher value. The method, boiled down:
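Stimulation of an AR-responsive β-lactamase reporter in GripTite HEK293 cells was measured after 16 h compound exposure at 37 °C, via CCF4 fluorescence after 2 h RT. EC50 from Hill fits, normalized to R1881 at 30 nM.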

For assay [17], the target named is Estrogen receptor (Homo sapiens) (UniProt P03372). Kind of assay: qHTS assay for small molecule antagonists of estrogen receptor alpha signaling (AID 588513; active means well fitted curve in the direction sought with a large enough effect in the signal ratio, with a control signal flat, not every such curve was filed as active; the % refers to the signal ratio; further: on the % scale 0 is the no-effect control and ±100 the full control effect). The method, boiled down: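 Beta-lactamase reporter, antagonist mode, HEK 293 GripTite cells; 0.5nM E2 stimulus, 18 h, 37 C; CCF4 dye 2 h RT; fluorescence. IC50 and efficacy from Hill fits, normalized to E2 and DMSO.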
Estrogen receptor (Homo sapiens), sequence (P03372 whole entry, looked up): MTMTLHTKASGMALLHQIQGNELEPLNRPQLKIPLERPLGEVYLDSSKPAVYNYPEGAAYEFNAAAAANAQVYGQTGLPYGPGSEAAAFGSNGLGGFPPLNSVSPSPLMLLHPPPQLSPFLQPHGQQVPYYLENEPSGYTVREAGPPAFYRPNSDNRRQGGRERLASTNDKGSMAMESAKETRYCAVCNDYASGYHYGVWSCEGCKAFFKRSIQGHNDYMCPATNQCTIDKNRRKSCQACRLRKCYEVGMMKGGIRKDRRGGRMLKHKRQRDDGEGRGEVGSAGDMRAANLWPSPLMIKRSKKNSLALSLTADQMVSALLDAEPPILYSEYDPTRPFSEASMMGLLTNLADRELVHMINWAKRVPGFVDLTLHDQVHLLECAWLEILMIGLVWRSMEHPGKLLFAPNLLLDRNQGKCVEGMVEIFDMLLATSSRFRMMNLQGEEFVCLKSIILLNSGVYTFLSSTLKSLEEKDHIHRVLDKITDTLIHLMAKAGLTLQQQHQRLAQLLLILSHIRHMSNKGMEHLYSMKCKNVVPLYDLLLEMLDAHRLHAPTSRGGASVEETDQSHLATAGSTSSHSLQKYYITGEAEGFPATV

Assay [18] shares this target. Kind of assay: qHTS assay for small molecule agonists of estrogen receptor alpha signaling (AID 588514; calls by dose curve;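 further: 0% = vehicle only and 100% = reference agonist; nearly all actives have a fitted effect of over 70% in size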). The method, boiled down:
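Efficacy is expressed against 20 nM 17-beta-estradiol (100%) and DMSO basal (0%); EC50 from Hill equation. Assay: beta-lactamase reporter in ER-alpha-UAS-bla HEK 293 cells, 18 h compound incubation, CCF4 detection.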

Peroxisome proliferator-activated receptor gamma (Homo sapiens), sequence (P37231 whole entry, looked up): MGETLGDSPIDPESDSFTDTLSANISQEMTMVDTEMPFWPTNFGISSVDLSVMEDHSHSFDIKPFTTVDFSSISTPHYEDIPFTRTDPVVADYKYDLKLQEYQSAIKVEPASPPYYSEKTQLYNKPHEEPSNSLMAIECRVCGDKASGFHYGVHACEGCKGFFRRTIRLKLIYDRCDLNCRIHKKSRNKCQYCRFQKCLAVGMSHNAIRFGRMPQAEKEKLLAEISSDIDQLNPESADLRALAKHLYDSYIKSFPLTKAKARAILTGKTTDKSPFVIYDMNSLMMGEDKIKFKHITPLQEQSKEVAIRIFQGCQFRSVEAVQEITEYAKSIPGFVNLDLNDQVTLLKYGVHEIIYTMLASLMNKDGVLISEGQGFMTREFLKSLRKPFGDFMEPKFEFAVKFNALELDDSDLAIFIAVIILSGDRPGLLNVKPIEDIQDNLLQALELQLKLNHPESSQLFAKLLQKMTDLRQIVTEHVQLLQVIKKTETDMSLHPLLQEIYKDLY
Glucocorticoid receptor (Homo sapiens), sequence (P04150 whole entry, looked up): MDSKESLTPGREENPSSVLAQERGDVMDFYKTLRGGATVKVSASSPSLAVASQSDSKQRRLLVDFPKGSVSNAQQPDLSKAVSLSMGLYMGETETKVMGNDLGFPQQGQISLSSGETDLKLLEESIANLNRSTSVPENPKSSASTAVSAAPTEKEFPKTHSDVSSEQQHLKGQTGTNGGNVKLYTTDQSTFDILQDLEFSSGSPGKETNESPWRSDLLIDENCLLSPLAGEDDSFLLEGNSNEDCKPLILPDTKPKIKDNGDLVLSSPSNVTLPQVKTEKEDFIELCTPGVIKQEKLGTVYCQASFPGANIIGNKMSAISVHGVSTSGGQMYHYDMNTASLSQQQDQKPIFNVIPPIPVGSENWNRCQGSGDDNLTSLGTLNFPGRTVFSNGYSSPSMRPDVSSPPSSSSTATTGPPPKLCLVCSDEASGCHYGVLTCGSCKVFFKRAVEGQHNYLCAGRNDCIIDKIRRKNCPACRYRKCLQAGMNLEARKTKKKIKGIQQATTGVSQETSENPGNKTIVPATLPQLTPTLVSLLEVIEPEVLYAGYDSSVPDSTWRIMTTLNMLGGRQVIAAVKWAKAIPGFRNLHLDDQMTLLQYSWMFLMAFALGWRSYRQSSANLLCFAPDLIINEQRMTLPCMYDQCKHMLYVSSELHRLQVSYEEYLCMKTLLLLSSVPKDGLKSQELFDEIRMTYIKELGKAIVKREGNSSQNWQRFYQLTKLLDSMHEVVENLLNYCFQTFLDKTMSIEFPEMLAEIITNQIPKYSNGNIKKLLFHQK
Vitamin D3 receptor (Homo sapiens), sequence (P11473 whole entry, looked up): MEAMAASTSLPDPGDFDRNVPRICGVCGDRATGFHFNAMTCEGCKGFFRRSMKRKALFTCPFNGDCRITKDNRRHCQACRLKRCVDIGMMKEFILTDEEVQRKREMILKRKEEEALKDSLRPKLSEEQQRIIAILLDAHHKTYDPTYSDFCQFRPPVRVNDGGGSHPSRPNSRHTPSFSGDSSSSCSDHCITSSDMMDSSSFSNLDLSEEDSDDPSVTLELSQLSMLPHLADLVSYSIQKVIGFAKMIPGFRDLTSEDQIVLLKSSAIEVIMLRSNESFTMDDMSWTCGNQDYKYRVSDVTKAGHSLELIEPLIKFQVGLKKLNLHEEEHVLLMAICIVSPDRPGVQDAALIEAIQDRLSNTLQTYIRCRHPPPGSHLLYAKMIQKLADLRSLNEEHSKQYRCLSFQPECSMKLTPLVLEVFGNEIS
Androgen receptor (Homo sapiens), sequence (P10275 whole entry, looked up): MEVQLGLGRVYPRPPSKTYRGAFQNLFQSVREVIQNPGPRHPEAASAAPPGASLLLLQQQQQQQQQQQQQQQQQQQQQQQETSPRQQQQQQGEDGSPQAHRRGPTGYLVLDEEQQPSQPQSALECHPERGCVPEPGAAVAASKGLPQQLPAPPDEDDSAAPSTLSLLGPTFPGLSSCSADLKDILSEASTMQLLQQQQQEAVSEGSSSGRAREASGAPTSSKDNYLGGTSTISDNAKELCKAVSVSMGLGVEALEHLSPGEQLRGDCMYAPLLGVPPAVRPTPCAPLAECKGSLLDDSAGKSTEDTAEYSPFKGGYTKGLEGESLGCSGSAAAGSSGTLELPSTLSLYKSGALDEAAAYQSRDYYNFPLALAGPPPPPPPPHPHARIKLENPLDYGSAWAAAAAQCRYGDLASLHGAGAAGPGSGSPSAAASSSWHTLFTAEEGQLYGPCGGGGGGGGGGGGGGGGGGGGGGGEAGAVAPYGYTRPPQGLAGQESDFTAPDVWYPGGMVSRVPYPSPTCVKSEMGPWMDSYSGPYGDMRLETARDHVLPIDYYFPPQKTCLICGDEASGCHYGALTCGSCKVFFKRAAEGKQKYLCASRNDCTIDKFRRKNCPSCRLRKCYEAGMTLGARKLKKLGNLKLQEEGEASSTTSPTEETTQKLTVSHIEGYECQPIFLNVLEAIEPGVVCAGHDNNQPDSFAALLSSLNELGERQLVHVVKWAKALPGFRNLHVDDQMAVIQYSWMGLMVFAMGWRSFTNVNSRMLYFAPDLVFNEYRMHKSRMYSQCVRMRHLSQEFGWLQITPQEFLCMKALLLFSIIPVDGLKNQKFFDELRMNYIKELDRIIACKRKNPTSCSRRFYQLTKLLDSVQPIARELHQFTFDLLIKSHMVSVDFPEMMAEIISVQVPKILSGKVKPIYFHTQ

On to `CSc1ccc(C=O)cc1`, for which the Potency result in assay [1], in assay [2], in assay [3], in assay [5] and in [6] was “inactive” each time. In addition, the outcome in assay [4], in assay [8], in assay [9], in assay [10] and in [11] was inactive. Further, the activation in [7] was -2.41% (inactive).

For the molecule `Clc1ccc(Cl)c(Cl)c1Cl`, the Potency result in assay [1], in assay [2], in [5], in assay [6] and in assay [14] was “inactive” throughout. Further, the call in [4], in assay [12], in assay [8], in [9], in assay [15] and in [10] was inactive. Further, the molecule was called inactive in [11]. Further, the activation in assay [7] is 16% (inactive) and -12% (inactive). The max response in [13] is 9.65% and -40.7%.

For the molecule `CCNc1ccccc1`, the Potency entry in assay [1], in assay [2], in assay [5], in [6] and in assay [14] was “inactive” in each case. Besides, the call in [4], in assay [12], in assay [15], in [10] and in [11] was inactive. Moreover, the activation in assay [16] was 1.96% (inactive). In addition, the max response in [13] amounted to 13.4%.

For `Cc1cc(C)cc(O)c1`, the Potency result in assay [1], in assay [2], in assay [3], in assay [5], in assay [6] and in [18] was “inactive” throughout. For the same molecule, the Potency entry in assay [14] was “inactive”. Besides, the call in [4], in assay [17], in assay [9], in [10] and in [11] was inactive. In addition, the activation in assay [7] is -1.28% (inactive). Besides, the max response in [13] turned out to be 32.1%.

As to `CCCCC(CC)COC(=O)CCCCC(=O)OCC(CC)CCCC` (centres undefined), the Potency result in assay [1], in assay [2], in [3], in assay [5], in [6] and in [18] was “inactive” each time. Moreover, in assay [14], the Potency entry is “inactive”. The call in assay [4], in assay [17], in [12], in assay [8], in [9] and in assay [10] was inactive. In [11], the call was inactive. Moreover, the activation in [7] was 0.342% (inactive) and 3.17% (inactive). Further, the max response in [13] is -4.31% and 35.2%.

Turning to `CCC1CO1` (centres undefined), the Potency result in [1], in assay [2], in assay [3], in [5], in assay [6] and in [14] was “inactive” throughout. Moreover, the molecule was called inactive in assay [4], in [12], in [8], in assay [15], in [10] and in assay [11]. In addition, the activation in [7] was -3% (inactive). Further, in assay [13], the max response is -69.5%.

On to `CCC(C)(C)C`, for which the Potency result in [1], in assay [2], in assay [3], in assay [5], in assay [6] and in assay [18] was “inactive” in each case. Besides, the result in assay [4], in assay [17], in assay [12], in assay [8], in assay [9] and in assay [10] was inactive. For the same molecule, the outcome in assay [11] was inactive. The activation in assay [7] was -3.95% (inactive).

In the case of `NC(=O)c1cccc([N+](=O)[O-])c1`, the Potency result in assay [1], in assay [2], in [3], in assay [5], in assay [6] and in [18] was “inactive” each time. Also, the Potency entry in assay [14] was “inactive”. Also, the outcome in assay [4], in assay [17], in assay [8], in [9] and in [15] was inactive. Moreover, the activation in assay [16] was 2.01% (inactive). Further, in assay [13], the max response was -10.1%.
